From the supplement of paper PMC8728848
Only a selection was taken, and the strongest signals are over-represented in it overall.

Columns and labels:
Assay in all cases: glycan array binding signal (z-score within array); higher = stronger binding
Details in all cases: glycan notation: IUPAC condensed, linker removed
[1] = target: Fuc(a1-2)Gal(b1-4)GlcNAc(b1-3)Gal(b1-4)GlcNAc
Procedure, shortened: (§1)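 The binding signal is a Z-score computed within each array. Data were drawn from 3228 arrays in the Consortium for Functional Glycomics database, restricted to those with a known protein sequence. Scores were averaged over arrays of the same protein sequence at different concentrations or buffers, and over linkers, and negative values can be taken as non-binding.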

[2] = target: Fuc(a1-2)Gal(b1-4)GlcNAc(b1-3)[Fuc(a1-2)Gal(b1-4)GlcNAc(b1-6)]GalNAc
Procedure, shortened: as §1

[3] = target: Fuc(a1-2)Gal(b1-4)[Fuc(a1-3)]GlcNAc(b1-2)Man(a1-3)[Fuc(a1-2)Gal(b1-4)[Fuc(a1-3)]GlcNAc(b1-2)Man(a1-6)]Man(b1-4)GlcNAc(b1-4)GlcNAc
Procedure, shortened: as §1

[4] = target: Fuc(a1-2)Gal(b1-4)[Fuc(a1-3)]GlcNAc(b1-2)[Fuc(a1-2)Gal(b1-4)[Fuc(a1-3)]GlcNAc(b1-4)]Man(a1-3)[Fuc(a1-2)Gal(b1-4)[Fuc(a1-3)]GlcNAc(b1-2)Man(a1-6)]Man(b1-4)GlcNAc(b1-4)GlcNAc
Procedure, shortened: as §1

[5] = target: Fuc(a1-2)Gal(b1-4)[Fuc(a1-3)]GlcNAc(b1-3)Gal(b1-4)[Fuc(a1-3)]GlcNAc(b1-3)Gal(b1-4)[Fuc(a1-3)]GlcNAc
Procedure, shortened: as §1

[6] = target: Fuc(a1-2)Gal(b1-4)[Fuc(a1-3)]GlcNAc(b1-3)GalNAc
Procedure, shortened: as §1

[7] = target: Fuc(a1-2)[Gal(a1-3)]Gal(b1-4)[Fuc(a1-3)]Glc
Procedure, shortened: as §1

[8] = target: Fuc(a1-2)[Gal(a1-4)]Gal(b1-4)GlcNAc
Procedure, shortened: as §1

[9] = target: Fuc(a1-2)[GalNAc(a1-3)]Gal
Procedure, shortened: as §1

[10] = target: Fuc(a1-2)[GalNAc(a1-3)]Gal(b1-4)Glc
Procedure, shortened: as §1

[11] = target: Fuc(a1-2)[GalNAc(a1-3)]Gal(b1-4)[Fuc(a1-3)]GlcNAc
Procedure, shortened: as §1

[12] = target: Fuc(a1-3)[Gal3S(b1-4)]GlcNAc6S
Procedure, shortened: as §1

Gal(a1-3)Gal(b1-4)Glc = target: Gal(a1-3)Gal(b1-4)Glc
Procedure, shortened: as §1

[13] = target: Gal(a1-4)Gal(b1-4)GlcNAc(b1-3)Gal(b1-4)Glc
Procedure, shortened: as §1

[14] = target: Gal(b1-3)GalNAc(a1-3)[Fuc(a1-2)]Gal(b1-4)Glc
Procedure, shortened: as §1

[15] = target: Gal(b1-3)GlcNAc(b1-2)Man(a1-3)[GlcNAc(b1-4)][Gal(b1-3)GlcNAc(b1-2)Man(a1-6)]Man(b1-4)GlcNAc(b1-4)GlcNAc
Procedure, shortened: as §1

[16] = target: Gal(b1-4)GalNAc(b1-3)[Fuc(a1-2)]Gal(b1-4)GlcNAc
Procedure, shortened: as §1

[17] = target: Gal(b1-4)GlcNAc(b1-2)Man(a1-3)Man(b1-4)GlcNAc(b1-4)GlcNAc
Procedure, shortened: as §1

Gal(b1-4)GlcNAc6P = target: Gal(b1-4)GlcNAc6P
Procedure, shortened: as §1

Gal(b1-6)Gal = target: Gal(b1-6)Gal
Procedure, shortened: as §1

Gal3S(b1-4)Glc = target: Gal3S(b1-4)Glc
Procedure, shortened: as §1

[18] = target: Gal3S(b1-4)[Fuc(a1-3)]Glc6S
Procedure, shortened: as §1

Gal6S(b1-4)GlcNAc6S = target: Gal6S(b1-4)GlcNAc6S
Procedure, shortened: as §1

GalNAc(b1-4)Gal(b1-4)Glc = target: GalNAc(b1-4)Gal(b1-4)Glc
Procedure, shortened: as §1

GalNAc6S(b1-4)GlcNAc = target: GalNAc6S(b1-4)GlcNAc
Procedure, shortened: as §1

[19] = target: GlcNAc(a1-4)Gal(b1-4)GlcNAc(b1-3)Gal(b1-4)[Fuc(a1-3)]GlcNAc(b1-3)Gal(b1-4)[Fuc(a1-3)]GlcNAc
Procedure, shortened: as §1

[20] = target: GlcNAc(b1-3)[GlcNAc(b1-4)][GlcNAc(b1-6)]GlcNAc
Procedure, shortened: as §1

[21] = target: Man(a1-2)Man(a1-2)Man(a1-6)[Man(a1-3)]Man
Procedure, shortened: as §1

[22] = target: Neu5Ac(a2-3)Gal(b1-3)GlcNAc(b1-3)Gal(b1-3)GlcNAc
Procedure, shortened: as §1

[23] = target: Neu5Ac(a2-3)Gal(b1-3)GlcNAc6S
Procedure, shortened: as §1

Neu5Ac(a2-3)Gal = target: Neu5Ac(a2-3)Gal
Procedure, shortened: as §1

[24] = target: Neu5Ac(a2-3)Gal(b1-3)GalNAc6S
Procedure, shortened: as §1

[25] = target: Neu5Ac(a2-3)Gal(b1-4)GlcNAc(b1-2)Man(a1-3)[GlcNAc(b1-2)Man(b1-4)GlcNAc(b1-2)Man(a1-6)]Man(b1-4)GlcNAc(b1-4)GlcNAc
Procedure, shortened: as §1

[26] = target: Neu5Ac(a2-3)Gal6S(b1-4)GlcNAc
Procedure, shortened: as §1

[27] = target: Neu5Ac(a2-6)Gal(b1-4)GlcNAc(b1-2)Man(a1-3)[GlcNAc(b1-2)Man(a1-6)]Man(b1-4)GlcNAc(b1-4)GlcNAc
Procedure, shortened: as §1

[28] = target: Neu5Ac(a2-6)Gal(b1-4)GlcNAc(b1-2)Man(a1-3)[Man(a1-6)]Man(b1-4)GlcNAc(b1-4)GlcNAc
Procedure, shortened: as §1

[29] = target: Neu5Gc(a2-3)Gal(b1-4)GlcNAc
Procedure, shortened: as §1

Neu5Gc(a2-6)GalNAc = target: Neu5Gc(a2-6)GalNAc
Procedure, shortened: as §1

Binder	glycan array binding signal (z-score) [1]	glycan array binding signal (z-score) [2]	glycan array binding signal (z-score) [3]	glycan array binding signal (z-score) [4]	glycan array binding signal (z-score) [5]	glycan array binding signal (z-score) [6]	glycan array binding signal (z-score) [7]	glycan array binding signal (z-score) [8]	glycan array binding signal (z-score) [9]	glycan array binding signal (z-score) [10]	glycan array binding signal (z-score) [11]	glycan array binding signal (z-score) [12]	glycan array binding signal (z-score) (Gal(a1-3)Gal(b1-4)Glc)	glycan array binding signal (z-score) [13]	glycan array binding signal (z-score) [14]	glycan array binding signal (z-score) [15]	glycan array binding signal (z-score) [16]	glycan array binding signal (z-score) [17]	glycan array binding signal (z-score) (Gal(b1-4)GlcNAc6P)	glycan array binding signal (z-score) (Gal(b1-6)Gal)	glycan array binding signal (z-score) (Gal3S(b1-4)Glc)	glycan array binding signal (z-score) [18]	glycan array binding signal (z-score) (Gal6S(b1-4)GlcNAc6S)	glycan array binding signal (z-score) (GalNAc(b1-4)Gal(b1-4)Glc)	glycan array binding signal (z-score) (GalNAc6S(b1-4)GlcNAc)	glycan array binding signal (z-score) [19]	glycan array binding signal (z-score) [20]	glycan array binding signal (z-score) [21]	glycan array binding signal (z-score) [22]	glycan array binding signal (z-score) [23]	glycan array binding signal (z-score) (Neu5Ac(a2-3)Gal)	glycan array binding signal (z-score) [24]	glycan array binding signal (z-score) [25]	glycan array binding signal (z-score) [26]	glycan array binding signal (z-score) [27]	glycan array binding signal (z-score) [28]	glycan array binding signal (z-score) [29]	glycan array binding signal (z-score) (Neu5Gc(a2-6)GalNAc)
OrfX (Escherichia coli), Q9X4B6_ECOLX (protein) MIKIARIAVTLGLLSSLGAQAYAAGLVVNDNDLRNDLAWLSDRGVIHLSLSTWPLSQEEIARALKKAKPSYSSEQVVLARINQRLSALKADFRVTGYTSTDQPGTPQGFGQTQPADNSLGLAFNNSGEWWDVHLQGNVEGGERISNGSRFNANGAYGAVKFWNQWLSFGQVPQWWGPGYEGSLIRGDAMRPMTGFLMQRAEQAAPETWWLRWVGPWQYQISASQMNQYTAVPHAKIIGGRFTFTPFQSLELGASRIMQWGGEGRPQSFSSFWDGFTGHDNTGTDNEPGNQLAGFDFKFKLEPTLGWPVSFYGQMVGEDESGYLPSANMFLGGVEGHHGWGKDTVNWYVEAHDTRTNMSRTNYSYTHHIYKDGYYQQGYPLGDAMGGDGQLIAGKVELITEDNQRWSTRLVYAKVNPENQSINKAFPHADTLKGLQLGWSGDVYQSVRLNTSLWYTNANNSDSDDVGASAGIEIPFSL	-0.191	0.429	0.202	-0.108	-0.02	4.3	-0.132	-0.32	-0.116	-0.196	0.042	2.97	-0.261	-0.181	-0.182	0.214	-0.145	-0.266	0.611	0.048	0.076	2.79	2.74	0.667	-0.318	10.6	11.2	-0.231	-0.096	-0.301	–	–	–	–	–	–	–	–
NanH (Corynebacterium diphtheriae), C6JSW6 (protein) MYSSNRTYSRAILGLSAVLTLSFTSLVAPVNAEEPETVVPATAELEGEVAATLPSAETGLLDAAPPKPVARGAAGDLQLPAVNEKEVFEEGRVIRAPEPDQSRCYRIPALVTAKNGDLLLAFDNRYGGGDGAKTWCRDAPYENMKRINRQNMQTDIQLYRSVDNGQSFEDFGYIAQGTADVRELSYTDPALVTDRTTGKIFAFFVRAYDYRVGQSSAGFNEGDVEAEIQKRDVQDTVVVESLDGGQTWGNMRLLSALTAKVSSISTGDTIFDGRGRFVTSGAGIQLQYGEHAGRLIVPISVDIDPKDSAKFINLAIYSDDHGQTWQAGIGTAGGAGFSGDVSKIVELSDGRLMMSSKDNDKPRWVSYSEDQGENWSTPKRKIIAPPQHPEKHNTGINVGLIRAYPNAPENSAAARVLLYSAPIDQRYSHKHTEDGRNNGWVMGSCDDGKTWSFGRQIEKNRFQYSSMTVMSDGNIGMVYESGDFSTGMNLKFAKFNMAWLGADCHSNEALGLTGDIDKEIVEAQEKAAEATKEAQEAAEKVQKLTEELAAARKENDELKNQVKGFKEAVGDLANEAEDLADKVFKLETAVTEAKEKATVAEKAASDAVTQLQKAESIAEEQKAKAESAAAEAQALREKLERLEGSILTVKENPEAEEIADLSSTAKDAADAARRAATDANGALSGQKQDEEKPAMGLMGILKVLAGIIPLVAIIATIFQTFRLPFNIPGMR	–	–	–	–	–	–	–	–	–	–	–	–	–	–	–	–	–	–	–	–	–	–	–	–	–	–	–	–	–	–	0.353	1.83	0.603	-1.04	0.122	-0.077	-0.068	0.15
